The source of these data is PubChem BioAssay (NCATS).

A number with no mark means an inactive call. Results filed as inconclusive are left out. The source made the active and inactive calls. Calls come from the whole dose curve; as a rule, active = well fitted curve in the direction sought with a large enough effect; inconclusive = small, poorly fitted or top-dose-only effect, or another doubt; inactive = no such curve, though single readings can be large; an effect the other way counts as inactive or inconclusive.

Experiment [1] has as its target Glutathione peroxidase 1 (Homo sapiens) (UniProt P07203). The experiment is described as follows: Primary qHTS Assay for Inhibitors of Recombinant Selenoprotein Glutathione Peroxidase 1 (GPX1) (AID 1845191). For activity, negative = inhibition: % is set by controls: 0 for no effect and ±100 for the full control effect. Note: nearly all actives have a fitted effect of over 65% in size. The essentials:
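NADPH consumption tracked by fluorescence at 340/450 nm between t=0 and t=15 min, room temperature. Final mix: 10 nM GPX1, 100 nM glutathione reductase, 1 mM GSH, 0.5 mM NADPH, 0.5 mM cumene hydroperoxide, 0.01% BSA; 30 min compound–enzyme preincubation.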

In experiment [2] the target is Phospholipid hydroperoxide glutathione peroxidase GPX4 (Homo sapiens) (UniProt P36969). Put plainly: Primary qHTS Assay for Inhibitors of Recombinant Selenoprotein Glutathione Peroxidase 4 (GPX4) (AID 1845192). For activity change, negative = inhibition: series mostly up to about 50 µM; % is set by controls: 0 for no effect and ±100 for the full control effect. Note: nearly all actives have a fitted effect of over 65% in size. The essentials:
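NADPH consumption followed by fluorescence at 340/450 nm, t=0 and after 15 min at room temperature. Reaction started with cumene hydroperoxide (0.5 mM final) after 30 min compound–GPX4 preincubation; final 200 nM GPX4, 100 nM GR, 1 mM GSH, 0.5 mM NADPH.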

Experiment [3] has as its target Luciferin 4-monooxygenase (Photinus pyralis) (UniProt P08659). The experiment is described as follows: Primary firefly luciferase (FLuc) qHTS assay for identification of artifact compounds. (AID 1845220).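 For activity change, negative = inhibition: series mostly up to about 54 µM; plate controls were DMSO vehicle for no effect and no enzyme for full effect.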 Note: nearly all actives have a fitted effect of over 60% in size. The essentials: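 Compounds sat 15 min at room temperature with 10 uM luciferin and 10 uM ATP (pH 7.6 Tris acetate). Firefly luciferase (10 nM final) was then added, and luminescence was read 5 min later. Data normalized to no-enzyme and DMSO controls were Hill-fitted.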
A general note: qHTS replaces the single test concentration by a dilution series.

Experiment [4] is described as follows: Primary fluorescence-based thiol-reactive (MSTI) qHTS assay for identification of artifact compounds. (AID 1845221).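 For activity change, negative = thiol reactive: series mostly up to about 54 µM; thiol-reactive compounds lower the probe fluorescence signal.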 Note: nearly all actives have a fitted effect of over 65% in size. Note: potency is the fitted concentration of half-maximal effect. The essentials:
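A multi-concentration qHTS design tested compounds against 4 uM MSTI, pH 7.4 phosphate-buffered saline. Plates were protected from light for 1 h at room temperature before imaging fluorescence.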

The test system of experiment [5] is Nanoluciferase (engineered Oplophorus gracilirostris luciferase). The experiment is described as follows: Primary Nanoluciferase (NLuc) qHTS assay for identification of artifact compounds. (AID 1845222).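 Note: series mostly up to about 54 µM; 0% = DMSO and -100% = no enzyme.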 The essentials:
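Luminescence from secreted NLuc (filtered, 1:55-diluted S16 cell medium) read 5 min after Nano-Glo substrate; compounds preincubated 15 min, RT. Hill fits of inhibition normalized to DMSO and no-enzyme.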

Chain of Glutathione peroxidase 1 (Homo sapiens) (P07203 whole entry, looked up): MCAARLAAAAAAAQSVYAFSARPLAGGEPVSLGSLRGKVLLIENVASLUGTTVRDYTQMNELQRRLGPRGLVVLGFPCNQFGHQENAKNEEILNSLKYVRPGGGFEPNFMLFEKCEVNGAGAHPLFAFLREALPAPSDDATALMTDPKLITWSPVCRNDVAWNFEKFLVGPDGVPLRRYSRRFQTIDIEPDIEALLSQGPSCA
Chain of Phospholipid hydroperoxide glutathione peroxidase GPX4 (Homo sapiens) (P36969 whole entry, looked up): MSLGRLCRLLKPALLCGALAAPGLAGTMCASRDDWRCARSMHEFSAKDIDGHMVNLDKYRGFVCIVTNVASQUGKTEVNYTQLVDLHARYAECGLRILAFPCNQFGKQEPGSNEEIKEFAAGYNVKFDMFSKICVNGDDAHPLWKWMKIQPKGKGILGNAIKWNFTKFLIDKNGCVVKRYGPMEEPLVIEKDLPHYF

Regarding `CC(=O)c1c(C)cc2cccc(O)c2c1O[C@@H]1O[C@H](CO)[C@@H](O)[C@H](O)[C@H]1O`, the Potency result in experiment [1], in experiment [2], in experiment [3] and in experiment [5] was “inactive” in each case. Besides, the Potency in experiment [4] is 5.21 µM (active).
Regarding `Cc1nc(C(=O)N2CCC[C@H]2Cc2nnc(-c3ccccc3)o2)c(-c2ccccc2F)s1`, the Potency entry in experiment [1], in experiment [2], in experiment [3], in experiment [4] and in experiment [5] was “inactive” throughout.
As for `Cc1cccc(-c2[nH]ncc2-c2ccc(F)c(-c3cnn(CCO)c3)c2)n1`, the Potency entry in experiment [1], in experiment [2], in experiment [3], in experiment [4] and in experiment [5] was “inactive” each time.
Turning to `C[C@H](Oc1cc(-n2cnc3ccc(CN4CCN(C)CC4)cc32)sc1C(N)=O)c1ccccc1C(F)(F)F`, the Potency entry in experiment [1], in experiment [2], in experiment [3], in experiment [4] and in experiment [5] was “inactive” throughout.
With `C=C(C)C1=C[C@@]2(C)C(=CC1=O)CC[C@@H](O)[C@@H]2C`, the Potency entry in experiment [1], in experiment [2], in experiment [3], in experiment [4] and in experiment [5] was “inactive” in each case.
`O=C(N[C@@H]1CCCc2c1cnn2-c1ccc(F)cc1F)c1ccccn1`: the Potency result in experiment [1], in experiment [2], in experiment [3], in experiment [4] and in experiment [5] was “inactive” each time.
For the compound `N#CC(CCCN1CCC(O)(c2ccc(Cl)cc2)CC1)(c1ccccc1)c1ccccc1`, the Potency entry in experiment [1], in experiment [2], in experiment [3], in experiment [4] and in experiment [5] was “inactive” throughout.
`COc1cc(O)cc(OC2OC(CO)C(O)C(O)C2O)c1` (stereo not given): the Potency entry in experiment [1], in experiment [2], in experiment [3] and in experiment [5] was “inactive” throughout. In experiment [4], the Potency is 9.47 µM (active).
For `COc1cccc(-c2cn(-c3ccc(CCN4CCC(O)CC4)cc3)c3ncnc(N)c23)c1`, the Potency entry in experiment [1], in experiment [2], in experiment [3], in experiment [4] and in experiment [5] was “inactive” in each case.
Regarding `COc1ccc(C2(N(C)C(=O)c3ccc(NC(=O)c4ccco4)cc3)CCOCC2)cc1`, the Potency entry in experiment [1], in experiment [2], in experiment [3], in experiment [4] and in experiment [5] was “inactive” in each case.
For `C[C@@H]1CC[C@]2(C(=O)O)CC[C@]3(C)C(=CCC4[C@@]5(C)CC[C@H](O)[C@](C)(C(=O)O)C5CC[C@]43C)C2[C@]1(C)O` (stereo not given in full), the Potency entry in experiment [1], in experiment [2], in experiment [3], in experiment [4] and in experiment [5] was “inactive” in each case.
With `NS(=O)(=O)c1ccc(NC(=O)Nc2ccc(F)cc2)cc1`, the Potency result in experiment [1], in experiment [2], in experiment [3], in experiment [4] and in experiment [5] was “inactive” each time.
For the compound `COc1ccccc1N1CCN(c2ncnc3n[nH]c(Br)c23)CC1`, the Potency result in experiment [1], in experiment [2], in experiment [3], in experiment [4] and in experiment [5] was “inactive” in each case.
For `Cc1c(OCc2cccc(-c3ccc(C(=O)O)cc3)c2)cc2c(c1C)C(=O)C(C1CCCC1)C2` (stereo not given), the Potency result in experiment [1], in experiment [2], in experiment [3], in experiment [4] and in experiment [5] was “inactive” in each case.
Take `COCC(=O)NC/C=C/c1ccc2ncnc(Nc3ccc(Oc4ccc(C)nc4)c(C)c3)c2c1`: the Potency entry in experiment [1], in experiment [2], in experiment [3], in experiment [4] and in experiment [5] was “inactive” each time.
With `CC(=O)C1(C)CCC2C3C=C(C)C4=CC(=O)CCC4(C)C3CCC21C` (stereo not given), the Potency result in experiment [1], in experiment [2], in experiment [3], in experiment [4] and in experiment [5] was “inactive” in each case.
Regarding `C=C1CCCC2(C)CCC(C(C)(C)OC3OC(C)C(O)C(O)C3OC(=O)/C(C)=C\C)CC12` (stereo not given), the Potency entry in experiment [1], in experiment [2], in experiment [3], in experiment [4] and in experiment [5] was “inactive” throughout.
Turning to `COc1c2c(c(C)c3c1C(=O)OC3)O[C@@]1(C)C[C@@H](OC(C)=O)[C@]34O[C@](OC)(CC[C@]3(C)[C@H]1C2)OC4(C)C`, the Potency result in experiment [1], in experiment [2], in experiment [3], in experiment [4] and in experiment [5] was “inactive” in each case.
With `C=CC(=O)N1CCC(Oc2cc3c(Nc4ccc(Cl)c(Cl)c4F)ncnc3cc2OC)CC1`, the Potency entry in experiment [1], in experiment [2], in experiment [3], in experiment [4] and in experiment [5] was “inactive” each time.
Take `Cc1ccc(C(C)C)c(O[C@@H]2O[C@H](CO)[C@@H](O)[C@H](O)[C@H]2O)c1`: the Potency result in experiment [1], in experiment [2], in experiment [3] and in experiment [5] was “inactive” throughout. In addition, in experiment [4], the Potency was 10.4 µM (active).
`CCc1ccccc1OC[C@@H](O)CN[C@H]1CCCc2ccccc21`: the Potency entry in experiment [1], in experiment [2], in experiment [3], in experiment [4] and in experiment [5] was “inactive” throughout.
In the case of `COc1cc(O)c2c(c1)C1OC1C[C@H](O)[C@H](O)C(=O)/C=C\C[C@H](C)OC2=O` (stereo not given in full), the Potency result in experiment [1], in experiment [2], in experiment [3], in experiment [4] and in experiment [5] was “inactive” throughout.
Take `C/C(=C/C=C\C=C\Cc1cnco1)[C@@H](O)C(C)(C)C(N)=O`: the Potency entry in experiment [1], in experiment [2], in experiment [3], in experiment [4] and in experiment [5] was “inactive” in each case.
Regarding `CCC(C)(OC(C)=O)C(=O)O[C@H]1[C@H](OC(C)=O)[C@]2(CO)[C@H](O)[C@H](O)[C@]3(C)C(=CCC4[C@@]5(C)CC[C@H](O[C@@H]6O[C@H](C(=O)O)[C@@H](O)[C@H](O[C@@H]7OC[C@H](O)[C@H](O[C@@H]8OC[C@H](O)[C@H](O)[C@H]8O)[C@H]7O)[C@H]6O[C@@H]6O[C@H](CO)[C@@H](O)[C@H](O)[C@H]6O)C(C)(C)C5CC[C@]43C)[C@@H]2CC1(C)C` (stereo not given in full), the values for the activity, negative = inhibition in experiment [1] and in experiment [5] were -12.6% [at 9.52 µM] and -1.71% [at 11.6 µM], respectively. The activity change, negative = inhibition is -15.3% [at 9.73 µM] in experiment [2] and -11% [at 11.6 µM] in experiment [3]. Besides, the activity change, negative = thiol reactive in experiment [4] was 202% [at 11.5 µM].
Regarding `CC(C)(C)C1CCN(C(=O)n2ncc(C(O)(c3ccccc3)c3ccccc3)n2)CC1`, the Potency result in experiment [1], in experiment [2], in experiment [3], in experiment [4] and in experiment [5] was “inactive” each time.
For the compound `CCN1CCN(Cc2ccc(C(=O)Nc3ccc(C)c(Oc4ccc5c(c4)CC(=O)N5)c3)cc2C(F)(F)F)CC1`, the Potency entry in experiment [1], in experiment [2], in experiment [3], in experiment [4] and in experiment [5] was “inactive” in each case.
